Here are results for 20 compounds from PubChem BioAssay (NCATS).

Molecules are shown by their SMILES. Inconclusive results are not listed. Some structures have more than one record in an assay (separate samples or runs), and their calls can disagree. Activity calls are given as the source filed them. Unless noted, calls follow the shape of the dose curve; as a rule, active = well fitted curve in the direction sought with a large enough effect; inconclusive = small, poorly fitted or top-dose-only effect, or another doubt; inactive = no such curve, though single readings can be large; an effect the other way counts as inactive or inconclusive.

One assay deals with UISO. Put plainly: qHTS assay to identify novel small-molecules to repurpose for Merkel cell carcinoma treatment (AID 1296009). Also: nearly all actives have a fitted effect of over 60% in size. Also: potency is read from the fitted curve at half-maximal effect. Conditions: MCC and control cell lines, CellTiter-Glo viability, 72 h; series mostly up to 46 µM. In outline:
(§1)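 Cells were treated for 72 hr at 37 degree celsius with compounds in 8- or 11-point dose response. Viability was read by CellTiter-Glo luminescence, normalized to no-cell (cytotoxicity) and DMSO controls.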
(Quantitative high-throughput screening tests each substance at several concentrations.)

In another assay the test system is WaGa. The description is as above. The following applies: MCC and control cell lines, CellTiter-Glo viability, 72 h; series mostly up to 46 µM. The method, boiled down:
as §1
On the technique in general: Cellular ATP, detected with luciferase, serves as a proxy for viable cell number.

In another assay the test system is NIH3T3. The description is as above. Conditions: MCC and control cell lines, CellTiter-Glo viability, 72 h; at 44.8 µM (top of the series) unless noted. In outline: as §1
A further assay deals with C33A. Put plainly: Primary qHTS to identify gynecologic anti-cancer compounds using libraries of approved drugs and bioactive compounds (AID 1345084). Also: nearly all actives have a fitted effect of over 55% in size. Also: potency is read from the fitted curve at half-maximal effect. The following applies: Gynecologic cancer cell panel viability, ATPlite luminescence, 48 h; series mostly up to 57.5 µM. The method, boiled down:
(§2)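 Cell viability after 48 h drug treatment, ATPlite luminescence readout; five doses.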

In the next assay the test system is CAOV3. The assay is described as above. Conditions: Gynecologic cancer cell panel viability, ATPlite luminescence, 48 h; series mostly up to 57.5 µM. In outline:
as §2

The next assay relates to CASKI. The assay is described as above. The following applies: Gynecologic cancer cell panel viability, ATPlite luminescence, 48 h; series mostly up to 57.5 µM. In outline: as §2
In the next assay the test system is Es-2. The assay is described as above. Conditions: Gynecologic cancer cell panel viability, ATPlite luminescence, 48 h; series mostly up to 57.5 µM. The method, boiled down:
as §2

The subject of a further assay is Hek293T. Described as above. Conditions: Gynecologic cancer cell panel viability, ATPlite luminescence, 48 h, control line for the selectivity index; series mostly up to 57.5 µM. In outline:
as §2

A further assay has as its system JEG-3. The assay is described as above. The following applies: Gynecologic cancer cell panel viability, ATPlite luminescence, 48 h; series mostly up to 57.5 µM. In outline: as §2
Another assay deals with OV90. Described as above. Conditions: Gynecologic cancer cell panel viability, ATPlite luminescence, 48 h; series mostly up to 57.5 µM. In outline:
as §2

The test system of another assay is PA-1. Described as above. Conditions: Gynecologic cancer cell panel viability, ATPlite luminescence, 48 h; series mostly up to 57.5 µM. In outline: as §2
Another assay has as its system SKOV3. The description is as above. The following applies: Gynecologic cancer cell panel viability, ATPlite luminescence, 48 h; series mostly up to 57.5 µM. In outline:
as §2

A further assay has as its system Tov-21-G. The description is as above. The following applies: Gynecologic cancer cell panel viability, ATPlite luminescence, 48 h; series mostly up to 57.5 µM. The method, boiled down: as §2
The next assay concerns Tov112D. The assay is described as above. The following applies: Gynecologic cancer cell panel viability, ATPlite luminescence, 48 h; series mostly up to 57.5 µM. In outline:
as §2

A short description of assay [1]: Drug repurposing screens with cells derived from glioblastoma tumor samples (AID 1345199). Also: nearly all actives have a fitted effect of over 40% in size. Also: potency is read from the fitted curve at half-maximal effect. As to activity, negative = cell killing: % is scaled to controls: 0 for no effect and ±100 for the full control effect. The following applies: GBM patient neurospheres viability, ATP luminescence, 48 h. In outline:
(§3)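 Four patient lines of CD133+ GBM neurospheres were screened at several concentrations; hits were retested in those lines plus three slower-growing GBM lines, using 48-hour treatment and ATP-based viability.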

In another assay the test system is astro. Described as above. Conditions: viability, ATP luminescence, 48 h; series mostly up to 45.9 µM. The method, boiled down:
as §3

The test system of a further assay is HeLa. Put plainly: Primary qHTS to identify gynecologic anti-cancer compounds using libraries of approved drugs and bioactive compounds (AID 1345084). Also: nearly all actives have a fitted effect of over 55% in size. Also: potency is read from the fitted curve at half-maximal effect. The following applies: Gynecologic cancer cell panel viability, ATPlite luminescence, 48 h; series mostly up to 57.5 µM. In outline: as §2
Assay [2] has as its target Nuclear receptor subfamily 1 group I member 2 (Rattus norvegicus) (UniProt Q9R1A7). Put plainly: qHTS assay for small molecule activators of the rat pregnane X receptor (rPXR) signaling pathway (AID 651751; call rule not given here; also: 0% is about no effect). Conditions: rPXR reporter cells, luciferase (One-Glo), 24 h.
Assay [3] in a line: qHTS assay to identify inhibitors of the type 1 interferon - major histocompatibility complex class I in skeletal muscle: Counter screen cell viability and HiBit confirmation (AID 1347412). Also: potency is read from the fitted curve at half-maximal effect; nearly all actives have a fitted effect of over 60% in size. The following applies: iHSKM muscle cells + IFN-b, HiBiT or CellTiter-Glo, 24 h; Potency: HiBiT; Viability, at 45.9 µM (top of the series). In outline: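 CRISPR HLA-B*08:01-HiBit immortalized human myoblasts (C25cl48) stimulated with 4 ng/ml IFN-beta and compounds (12-point 1:3, top 46 uM final) for 24 h at 37 C. Duplicate plates read by HiBit lytic luminescence or CellTiter Glo ATP.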

Nuclear receptor subfamily 1 group I member 2 (Rattus norvegicus), sequence (Q9R1A7 whole entry, looked up): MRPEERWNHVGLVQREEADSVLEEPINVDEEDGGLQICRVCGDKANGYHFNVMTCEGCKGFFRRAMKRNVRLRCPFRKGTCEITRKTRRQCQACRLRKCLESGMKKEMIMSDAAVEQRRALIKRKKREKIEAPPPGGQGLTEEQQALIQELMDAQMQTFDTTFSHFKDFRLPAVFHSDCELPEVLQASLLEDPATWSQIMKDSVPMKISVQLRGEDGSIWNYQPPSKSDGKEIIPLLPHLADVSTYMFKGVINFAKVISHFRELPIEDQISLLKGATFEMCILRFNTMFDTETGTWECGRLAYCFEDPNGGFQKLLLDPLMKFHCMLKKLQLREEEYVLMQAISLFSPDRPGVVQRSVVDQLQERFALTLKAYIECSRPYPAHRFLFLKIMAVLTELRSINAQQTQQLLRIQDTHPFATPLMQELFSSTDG

Consider `C[C@]1(c2nc3c(C(N)=O)cccc3[nH]2)CCCN1`, for which the Potency result with UISO and in the assay with WaGa was “inactive” each time.

For the compound `Cc1cccc(-c2nn(C(=S)Nc3ccccc3)cc2-c2ccnc3ccccc23)n1`, the Potency result with UISO was “inactive”.

For the compound `Cc1cccc(-c2[nH]c(C(C)(C)C)nc2-c2ccc3nccnc3c2)n1`, the Potency is 2.96 µM (active) in the assay with UISO and 2.64 µM (active) in the assay with WaGa.

Turning to `O=S(=O)(N=Cc1c(O)ccc2ccccc12)c1cccs1`, in the assay with NIH3T3, the result was inactive. The Potency result in the assay with WaGa is “inactive”.

Take `CCCCCCCc1ccc(CCc2cccc(O)c2C(=O)O)cc1`: the Potency result with UISO and in the assay with WaGa was “inactive” each time.

With `CC(c1cc2ccccc2s1)N(O)C(N)=O` (stereo not given), the compound was classed as inactive in the assay on NIH3T3. Besides, the Potency result with UISO, in the assay on WaGa, in the assay with C33A, in the assay on CAOV3, with CASKI and in the assay with Es-2 was “inactive” in each case. Also, the Potency entry in the assay with Hek293T, with JEG-3, in the assay on OV90, in the assay with PA-1, in the assay on SKOV3 and in the assay on Tov-21-G was “inactive” throughout. The Potency result with Tov112D and with astro was “inactive” each time. For the same compound, the activity, negative = cell killing in [1] (at 45.9 µM (top of the series), tumour line B) was -3.78% (inactive); in assay [1] (at 45.9 µM (top of the series), tumour line D) it was -20.5% (inactive); in [1] (at 46 µM (top of the series), tumour line A) it was -18.2% (inactive); in [1] (at 46.1 µM (top of the series), tumour line C) it was -18.9% (inactive).

Turning to `NC(=O)c1ccc(-c2nc(-c3ccc4c(c3)OCO4)c(-c3ccccn3)[nH]2)cc1`, the Potency result in the assay with UISO and in the assay on WaGa was “inactive” in each case.

Turning to `C[C@]12CC[C@H](O)CC1=CC[C@@H]1[C@H]2CC[C@]2(C)C(c3cccnc3)=CC[C@H]12`, the Potency entry in the assay with UISO and with WaGa was “inactive” each time.

Regarding `Cc1cc([C@@H](C)Nc2ccccc2C(=O)O)c2nc(N3CCOCC3)cc(=O)n2c1`, the Potency with UISO is 34 µM (active).

Turning to `Cc1c(C)c2c(c(C)c1O)CCC(C)(COc1ccc(CC3SC(=O)NC3=O)cc1)O2` (stereo not given), the compound was called inactive with NIH3T3. The Potency is 16.8 µM (active) and inactive with WaGa; 10 µM (active) in the assay with astro. The Potency result in the assay on C33A, with CAOV3, with CASKI, in the assay on Es-2, in the assay with HeLa and with Hek293T was “inactive” each time. In addition, the Potency result in the assay on JEG-3, with OV90, in the assay with PA-1, in the assay with Tov-21-G and in the assay with Tov112D was “inactive” throughout. For the same compound, in assay [2], the max response is -12.9% (inactive).

With `CCOc1ccc(Cc2cc([C@@H]3O[C@H](CO)[C@@H](O)[C@H](O)[C@@H]3O)ccc2Cl)cc1`, the Potency entry in the assay on UISO is “inactive”.

With `NC(=O)C1CCCc2c1[nH]c1ccc(Cl)cc21` (stereo not given), the Potency result in the assay with UISO and in the assay with WaGa was “inactive” throughout.

Consider `CCOc1cc(C=C2C(=O)N(c3ccccc3)N=C2C)cc(Cl)c1OCC(=O)OC`, for which the Potency entry in the assay with UISO and in the assay on WaGa was “inactive” throughout.

Turning to `CNC(=O)c1ccc(C)c(-n2c(C)cc(OCc3ccc(F)cc3F)c(Br)c2=O)c1`, the compound was called inactive with NIH3T3. The Potency entry in the assay on C33A, with CAOV3, in the assay on CASKI, in the assay with Es-2, in the assay with HeLa and in the assay with Hek293T was “inactive” throughout. The Potency result with JEG-3, in the assay with OV90, with PA-1, in the assay with SKOV3, in the assay on Tov-21-G and with Tov112D was “inactive” in each case.

On to `CC1(C)SCCN(S(=O)(=O)c2ccc(OCC#CCO)cc2)[C@@H]1C(=O)NO`, for which the Potency entry with UISO is “inactive”.

Take `CNC(=O)c1ccc(N2C(=S)N(c3ccc(C#N)c(C(F)(F)F)c3)C(=O)C2(C)C)cc1F`: the Potency result in the assay with UISO and with WaGa was “inactive” throughout.

Turning to `Cc1cnc(Nc2ccc(OCCN3CCCC3)cc2)nc1Nc1cccc(S(=O)(=O)NC(C)(C)C)c1`, the result with NIH3T3 was inactive. Moreover, the Potency result in the assay with UISO and with WaGa was “inactive” each time. Further, the Potency in the assay on CAOV3 is 10 µM (active); with CASKI it was 14.1 µM (active); in the assay with HeLa, 7.08 µM (active); with JEG-3, 12.6 µM (active); in the assay on OV90, 17.8 µM (active); with PA-1, 8.91 µM (active). The Potency was 7.94 µM (active) in the assay with SKOV3, 7.94 µM (active) in the assay with Tov-21-G, 11.2 µM (active) in the assay with Tov112D and 6.25 µM (active) in [3].

With `COc1ccccc1-c1cccc(-c2c(O)c3cc(C#N)c(Cl)cc3[nH]c2=O)c1`, the Potency result in the assay with UISO and in the assay on WaGa was “inactive” throughout.

Take `Nc1cccc(S(=O)(=O)N2CCCN(S(=O)(=O)c3ccc4c(c3)OCCO4)CC2)c1`: the Potency result in the assay on UISO and in the assay on WaGa was “inactive” each time.

Regarding `C[C@@H]1CN(Cc2ccc(F)cc2)[C@@H](C)CN1C(=O)c1cc2c(C(=O)C(=O)N(C)C)cn(C)c2cc1Cl`, in the assay with NIH3T3, the call was inactive. For the same compound, the Potency entry with UISO, in the assay with C33A, in the assay with CAOV3, in the assay with CASKI, in the assay on Es-2 and in the assay with HeLa was “inactive” throughout. The Potency entry in the assay on Hek293T, in the assay on JEG-3, with OV90, in the assay with PA-1, in the assay with SKOV3 and with Tov-21-G was “inactive” each time. The Potency result in the assay on Tov112D is “inactive”.
